Measurements from the antibiotic and cytotoxicity screens of Wong et al. (2023).
About 3,300 (8.5%) of roughly 39,000 compounds were called active. The list comes from a sample in which actives are over-represented; it also holds similar structures and randomly drawn compounds.

tested on: HepG2; assay: cytotoxicity call (relative viability < 0.9); conditions: 10 µM

SMILES | cytotoxicity call
CN(C)CC#Cc1ccc([C@@H]2[C@@H](CO)N3C(=O)CN(C(=O)c4cccnc4)C[C@H]23)cc1 | inactive
C[C@@H]1CCCCO[C@H](CN(C)S(=O)(=O)c2ccccc2)[C@@H](C)CN([C@H](C)CO)C(=O)c2cc(NC(=O)NC3CCCCC3)ccc2O1 | inactive
Cc1noc(C)c1NC(=O)N(C)C[C@@H]1Oc2c(NC(=O)c3ccc(-c4nccs4)cc3)cccc2C(=O)N([C@@H](C)CO)C[C@@H]1C | inactive
CO[C@H]1CN(C)C(=O)c2cc(NC(=O)CC(F)(F)F)ccc2OC[C@@H](C)N(S(=O)(=O)c2cn(C)cn2)C[C@@H]1C | inactive
COc1ccc(CNC(=O)C[C@@H]2C[C@H]3c4cc(NC(=O)NC5CCCC5)ccc4O[C@H]3[C@H](CO)O2)cc1 | inactive
COc1ccc(-c2cc(=O)c3c(OC)c(OC)c(OC)c(OC)c3o2)cc1OC | inactive
C[C@H](CO)N1C[C@H](C)[C@@H](CN(C)S(=O)(=O)c2cn(C)cn2)Oc2c(NC(=O)Nc3ccccc3)cccc2C1=O | inactive
O=CN[C@H](Cc1ccccc1)C(=O)O | inactive
C[C@@H]1CCCCO[C@H](CN(C)Cc2ccc(Cl)c(Cl)c2)[C@@H](C)CN([C@@H](C)CO)C(=O)c2cc(NS(C)(=O)=O)ccc2O1 | inactive
CCCNC(=O)C[C@@H]1CC[C@@H]2[C@H](COc3ccc(NC(=O)c4ccc5c(c4)OCO5)cc3C(=O)N2C)O1 | inactive
C[C@H](CO)N1C[C@H](C)[C@H](CN(C)Cc2cccc(O)c2)OCc2ccccc2-c2c(n(C)c3ccccc23)C1=O | inactive
CC(C)NC(=O)N(C)C[C@H]1OCCCC[C@H](C)Oc2ccc(NS(=O)(=O)c3cn(C)cn3)cc2C(=O)N([C@@H](C)CO)C[C@@H]1C | inactive
CNC[C@@H]1OCCCC[C@@H](C)Oc2ccc(NS(=O)(=O)c3c(C)noc3C)cc2C(=O)N([C@H](C)CO)C[C@@H]1C | inactive
O=C(OC[C@H]1O[C@@H](OC(=O)c2cc(O)c(O)c(O)c2)[C@H](O)[C@@H](O)[C@@H]1O)c1cc(O)c(O)c(O)c1 | inactive
[N-]=[N+]=NCc1ccccc1C[C@@]1(C(=O)N2CCCCC2)N=C(c2ccc(OCCCO)cc2)O[C@@H]1c1ccccc1 | inactive
C[C@@H]1CN([C@@H](C)CO)C(=O)Cc2cc(NC(=O)Nc3ccc(C(F)(F)F)cc3)ccc2O[C@@H]1CN(C)Cc1ccncc1 | active
C[C@@H]1CN([C@H](C)CO)C(=O)c2cc(NS(=O)(=O)c3cn(C)cn3)ccc2O[C@H]1CN(C)Cc1ccncc1 | inactive
O=C(Nc1ccc2c(c1)[C@@H]1C[C@@H](CC(=O)N3CCc4ccccc4C3)O[C@@H](CO)[C@@H]1O2)C1CCOCC1 | inactive
C[C@H]1CCCCO[C@H](CN(C)C(=O)Nc2ccc(C(F)(F)F)cc2)[C@@H](C)CN([C@@H](C)CO)C(=O)c2cc(NS(=O)(=O)c3ccc(Cl)cc3)ccc2O1 | inactive
O=C(/C=C/c1cccc(-c2cn(-c3ccc(C[C@H]4C(=O)O[C@@H](Cc5ccccc5)[C@H]5[C@@H]6C=CCCC=C6CN54)cc3)nn2)c1)NO | inactive
O=C(C[C@@H]1CC[C@@H]2[C@H](COC[C@@H](O)CN2C(=O)Nc2ccc(Cl)c(Cl)c2)O1)NCc1ccc(Cl)c(Cl)c1 | inactive
Cc1noc(C)c1NC(=O)N(C)C[C@@H]1Oc2ccc(NC(=O)CCN3CCOCC3)cc2C(=O)N([C@@H](C)CO)C[C@H]1C | inactive

SMILES | cytotoxicity call
Cc1cc2nc3c(=O)[nH]c(=O)nc-3n(CC(O)C(O)C(O)CO)c2cc1C (centres undefined) | inactive
CCC(C)C(=O)OC1CCC=C2C=CC(C)C(CCC3CC(O)CC(=O)O3)C21 (centres undefined) | active
O=C(C[C@H]1CC[C@H]2[C@@H](COC[C@H](O)CN2S(=O)(=O)c2cccc(Cl)c2)O1)N1CCOCC1 | inactive
C[C@@H]1CCCCO[C@@H](CN(C)C(=O)Nc2ccc3c(c2)OCO3)[C@H](C)CN([C@@H](C)CO)C(=O)c2cc(NC(=O)CCC(F)(F)F)ccc2O1 | inactive
O=C(N[C@H]1CC=CC[C@H](CC(=O)N(CCO)Cc2ccccc2)C(=O)N[C@H](Cc2ccccc2)COC1=O)OCC1c2ccccc2-c2ccccc21 | inactive
C[C@H](CO)N1C[C@H](C)[C@@H](CN(C)Cc2ccc(C(F)(F)F)cc2)Oc2ccc(NC(=O)Cc3cn(C)c4ccccc34)cc2CC1=O | inactive
CC(C)=CCC/C(C)=C/CC/C(C)=C/CCC(=O)OC/C=C(\C)CCC=C(C)C | inactive
C[C@H](CO)N1C[C@H](C)[C@@H](CN(C)Cc2ccc(Oc3ccccc3)cc2)Oc2c(NC(=O)Nc3ccc4c(c3)OCO4)cccc2C1=O | inactive
C[C@H]1CCCCO[C@H](CN(C)S(=O)(=O)c2ccccc2)[C@@H](C)CN([C@@H](C)CO)C(=O)c2cc(NC(=O)Nc3ccc(C(F)(F)F)cc3)ccc2O1 | active
C=C(C)C(=O)N1CCC=CC1=O | inactive
CN1CCN(C(=O)C[C@@H]2CC[C@@H]3[C@H](COC[C@@H](O)CN3C(=O)Nc3cc(Cl)cc(Cl)c3)O2)CC1 | inactive
C[C@@H]1CN([C@@H](C)CO)C(=O)Cc2cc(NC(=O)Nc3cccc4ccccc34)ccc2O[C@H]1CN(C)Cc1ccc(Oc2ccccc2)cc1 | inactive
Cc1ccc2c(c1)/C(=C/c1ccncc1)c1cc3ccccc3nc1-2 | active
COc1ccc(NC(=O)Nc2ccc3c(c2)C(=O)N([C@H](C)CO)C[C@@H](C)[C@@H](CN(C)Cc2ccc(Oc4ccccc4)cc2)O3)cc1 | inactive
C[C@@H]1CN([C@@H](C)CO)C(=O)c2cccc(NC(=O)c3cnccn3)c2O[C@H]1CN(C)Cc1ccc(C(=O)O)cc1 | inactive
Cc1ccc(S(=O)(=O)Nc2ccc3c(c2)C(=O)N([C@@H](C)CO)C[C@H](C)[C@@H](CN(C)C(=O)NC2CCCCC2)OCCCC[C@H](C)O3)cc1 | active
CC1=CC(=O)c2ccccc2C1=O | active
O=C(C[C@@H]1C[C@H]2c3cc(NS(=O)(=O)c4ccc(F)cc4)ccc3O[C@H]2[C@@H](CO)O1)NCc1ccc(Oc2ccccc2)cc1 | active
C[C@@H]1CCCCO[C@@H](CN(C)C(=O)Nc2ccccc2)[C@H](C)CN([C@@H](C)CO)C(=O)c2cc(NS(=O)(=O)c3ccc(F)cc3)ccc2O1 | inactive
CCN1C[C@]23CN(C(=O)c4ccn[nH]4)C[C@@H](C[C@H]2S1(=O)=O)O3 | inactive
CCCNC(=O)N[C@H]1CC[C@H](CC(=O)N2CCN(C)CC2)O[C@H]1CO | inactive
COc1ccc(S(=O)(=O)N(C)C[C@@H]2OCCCC[C@H](C)Oc3ccc(NC(=O)c4ccccc4)cc3C(=O)N([C@@H](C)CO)C[C@H]2C)cc1 | active

SMILES | cytotoxicity call
CC(C)(C)c1ccc(C(O)CCCN2CCC(C(O)(c3ccccc3)c3ccccc3)CC2)cc1 (centres undefined) | active
Cc1ccc(S(=O)(=O)N(C)C[C@@H]2OCCCC[C@@H](C)Oc3ccc(NC(=O)Nc4ccc(C(F)(F)F)cc4)cc3C(=O)N([C@@H](C)CO)C[C@@H]2C)cc1 | inactive
C[C@H](CO)N1C[C@H](C)[C@H](CN(C)CC2CCCCC2)Oc2ccc(NC(=O)Nc3ccc(F)cc3)cc2C1=O | inactive
COc1cc(-c2ccc(NN=C3C=Cc4c(S(=O)(=O)O)cc(S(=O)(=O)O)c(N)c4C3=O)c(OC)c2)ccc1NN=C1C=Cc2c(S(=O)(=O)O)cc(S(=O)(=O)O)c(N)c2C1=O | active
C[C@H]1CN([C@@H](C)CO)C(=O)c2cc(NC(=O)Nc3ccc(C(F)(F)F)cc3)ccc2O[C@H]1CN(C)C(=O)Nc1ccc(F)cc1 | inactive
COc1ccc(CN(C)C[C@H]2Oc3ccc(NC(=O)Nc4cccc5ccccc45)cc3CC(=O)N([C@@H](C)CO)C[C@H]2C)cc1 | active
C[C@H](CO)N1C[C@H](C)[C@@H](CN(C)CC2CCCCC2)Oc2ccc(NC(=O)Nc3cccc4ccccc34)cc2C1=O | inactive
NCCc1ccc(O)c(O)c1 | inactive
C[C@H]1CCCCO[C@@H](CN(C)C(=O)Nc2ccccc2)[C@@H](C)CN([C@@H](C)CO)C(=O)c2cc(NS(=O)(=O)c3ccc(Cl)cc3)ccc2O1 | inactive
O=C(C[C@@H]1CC[C@@H]2[C@H](COC[C@H](O)CN2S(=O)(=O)c2ccc(Oc3ccccc3)cc2)O1)NC1CCC1 | inactive
C[C@@H]1CN([C@@H](C)CO)C(=O)c2cccc(NC(=O)CCCCCC(=O)Nc3ccccc3N)c2O[C@H]1CN(C)C(=O)Nc1ccccc1 | inactive
C[C@@H]1CN([C@@H](C)CO)C(=O)c2cc(NC(=O)Nc3ccc(F)cc3)ccc2O[C@@H](C)CCCCO[C@H]1CN(C)Cc1ccc2c(c1)OCO2 | active
Cc1noc(C)c1NC(=O)N[C@@H]1C=C[C@@H](CC(=O)NCCCN(C)C)O[C@H]1CO | inactive
C[C@@H]1CN([C@@H](C)CO)C(=O)c2cc(NC(=O)Nc3cccc4ccccc34)ccc2O[C@@H](C)CCCCO[C@@H]1CN(C)Cc1ccncc1 | inactive
O=C(O)CCCNc1n[nH]c(=O)[nH]c1=O | inactive
C[C@H](CO)N1C[C@H](C)[C@H](CN(C)C(=O)Nc2ccc3c(c2)OCO3)Oc2ccc(NC(=O)Nc3cccc4ccccc34)cc2C1=O | inactive
C[C@H](CO)N1C[C@H](C)[C@@H](CN(C)S(C)(=O)=O)OCCCC[C@H](C)Oc2ccc(NC(=O)c3ccncc3)cc2C1=O | inactive
C[C@@H]1CCCCO[C@@H](CN(C)CC2CCCCC2)[C@H](C)CN([C@@H](C)CO)C(=O)c2cc(NC(=O)Nc3ccc(C(F)(F)F)cc3)ccc2O1 | active
C[C@@H]1CCCCO[C@@H](CN(C)Cc2ccc(C(F)(F)F)cc2)[C@H](C)CN([C@@H](C)CO)C(=O)c2cc(NS(=O)(=O)c3ccccc3)ccc2O1 | active
C[C@@H]1CN([C@H](C)CO)C(=O)Cc2cc(NC(=O)c3ccncc3)ccc2O[C@H]1CN(C)Cc1ccc(Oc2ccccc2)cc1 | inactive
